# Source: PubChem BioAssay AID1159580 (chemical genetic matrix, 2015)
# “And” between values parts separate entries of the source, which are not always exact repeats. Equal entries are not always repeated. The whole screen tested about 5,500 compounds, of which about 2,000 (36%) were called active. Inconclusive results (about 18%) are left out. Cut-off read from the data, not from the text of the source: active = normalized growth mostly below about 0.91 (no sharp cut-off); inconclusive = no clear call, values can overlap the other calls; inactive = mostly above about 0.92. The list shows a part of the results.
# Experiment: chemical genetic growth profiling, strain panel (AID 1159580);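 note: tested at 20 µM; growth read once vehicle control cultures reached saturation at 30 °C; 1 = growth at the plate median or of vehicle wells; lower values mean less growth of the strain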
# Settings: growth OD
# [1] = S. cerevisiae deletion strains, locus YAL013W, strain DEP1, stronger effect = lower value
# [2] = S. cerevisiae deletion strains, locus YBR229C, strain ROT2, stronger effect = lower value
# [3] = S. cerevisiae deletion strains, locus YCL061C, strain MRC1, stronger effect = lower value
# [4] = S. cerevisiae deletion strains, locus YDL101C, strain DUN1, stronger effect = lower value
# [5] = S. cerevisiae deletion strains, locus YDR150W, strain NUM1, stronger effect = lower value
# [6] = S. cerevisiae deletion strains, locus YEL061C, strain CIN8, stronger effect = lower value
# [7] = S. cerevisiae deletion strains, locus YGR078C, strain PAC10, stronger effect = lower value
# [8] = S. cerevisiae deletion strains, locus YHR030C, strain SLT2, stronger effect = lower value
# [9] = S. cerevisiae deletion strains, locus YHR087W, strain rtc3, stronger effect = lower value
# [10] = S. cerevisiae deletion strains, locus YJR043C, strain POL32, stronger effect = lower value
# [11] = S. cerevisiae deletion strains, locus YJR075W, strain HOC1, stronger effect = lower value
# [12] = S. cerevisiae deletion strains, locus YLR039C, strain RIC1, stronger effect = lower value
# [13] = S. cerevisiae deletion strains, locus YLR058C, strain SHM2 (second series), stronger effect = lower value
# [14] = S. cerevisiae deletion strains, locus YLR085C, strain ARP6, stronger effect = lower value
# [15] = S. cerevisiae deletion strains, locus YLR262C, strain YPT6, stronger effect = lower value
# [16] = S. cerevisiae deletion strains, locus YML094W, strain GIM5, stronger effect = lower value
# [17] = S. cerevisiae deletion strains, locus YMR219W, strain ESC1, stronger effect = lower value
# [18] = S. cerevisiae deletion strains, locus YMR263W, strain SAP30, stronger effect = lower value
# [19] = S. cerevisiae deletion strains, locus YMR307W, strain GAS1, stronger effect = lower value
# [20] = S. cerevisiae deletion strains, locus YNL153C, strain GIM3, stronger effect = lower value
# [21] = S. cerevisiae deletion strains, locus YNL298W, strain CLA4 (second series), stronger effect = lower value
# [22] = S. cerevisiae deletion strains, locus YNL322C, strain KRE1, stronger effect = lower value
# [23] = S. cerevisiae deletion strains, locus YNR030W, strain Alg12, stronger effect = lower value
# [24] = S. cerevisiae deletion strains, locus YOL006C, strain TOP1, stronger effect = lower value
# [25] = S. cerevisiae deletion strains, locus YPL055C, strain LGE1, stronger effect = lower value
# [26] = S. cerevisiae deletion strains, locus YPL241C, strain CIN2, stronger effect = lower value
# [27] = S. cerevisiae deletion strains, locus YPR135W, strain CTF4, stronger effect = lower value
compound,measurement,setting,value
CCOC(=O)CSC(=S)NCc1ccc(C)cc1,normalized growth,[1],0.822 (active)
same,normalized growth,"S. cerevisiae deletion strains, locus YAR019C, strain CDC15, stronger effect = lower value",0.956 (inactive)
same,normalized growth,"S. cerevisiae deletion strains, locus YBL105C, strain PKC1, stronger effect = lower value",0.958 (inactive)
same,normalized growth,"S. cerevisiae deletion strains, locus YBR135W, strain CKS1, stronger effect = lower value",0.937 (inactive)
same,normalized growth,"S. cerevisiae deletion strains, locus YBR136W, strain MEC1, stronger effect = lower value",0.955 (inactive)
same,normalized growth,"S. cerevisiae deletion strains, locus YBR160W, strain CDC28, stronger effect = lower value",0.951 (inactive)
same,normalized growth,[2],0.866 (active)
same,normalized growth,[3],0.907 (active)
same,normalized growth,"S. cerevisiae deletion strains, locus YDL017W, strain CDC7, stronger effect = lower value",0.959 (inactive)
same,normalized growth,"S. cerevisiae deletion strains, locus YDL028C, strain MPS1, stronger effect = lower value",0.947 (inactive)
same,normalized growth,[4],0.947 (inactive) and 0.839 (active)
same,normalized growth,"S. cerevisiae deletion strains, locus YDL108W, strain KIN28, stronger effect = lower value",0.956 (inactive)
same,normalized growth,"S. cerevisiae deletion strains, locus YDL132W, strain cdc53, stronger effect = lower value",0.928 (inactive)
same,normalized growth,"S. cerevisiae deletion strains, locus YDL134C, strain PPH21, stronger effect = lower value",0.0516 (active)
same,normalized growth,"S. cerevisiae deletion strains, locus YDL214C, strain PRR2, stronger effect = lower value",0.95 (inactive)
same,normalized growth,"S. cerevisiae deletion strains, locus YDR052C, strain DBF4, stronger effect = lower value",0.972 (inactive)
same,normalized growth,"S. cerevisiae deletion strains, locus YDR054C, strain cdc34, stronger effect = lower value",0.93 (inactive)
same,normalized growth,[5],0.787 (active)
same,normalized growth,"S. cerevisiae deletion strains, locus YDR226W, strain ADK1, stronger effect = lower value",0.946 (inactive)
same,normalized growth,"S. cerevisiae deletion strains, locus YDR477W, strain SNF1, stronger effect = lower value",0.949 (inactive)
same,normalized growth,[6],0.216 (active)
same,normalized growth,"S. cerevisiae deletion strains, locus YER123W, strain YCK3, stronger effect = lower value",0.933 (inactive)
same,normalized growth,"S. cerevisiae deletion strains, locus YER133W, strain GLC7, stronger effect = lower value",0.953 (inactive)
same,normalized growth,"S. cerevisiae deletion strains, locus YFL009W, strain cdc4, stronger effect = lower value",0.944 (inactive)
same,normalized growth,"S. cerevisiae deletion strains, locus YFL029C, strain CAK1, stronger effect = lower value",0.958 (inactive)
same,normalized growth,"S. cerevisiae deletion strains, locus YFR003C, strain YPI1, stronger effect = lower value",0.957 (inactive)
same,normalized growth,"S. cerevisiae deletion strains, locus YFR019W, strain FAB1, stronger effect = lower value",0.957 (inactive)
same,normalized growth,"S. cerevisiae deletion strains, locus YFR028C, strain CDC14, stronger effect = lower value",0.947 (inactive)
same,normalized growth,"S. cerevisiae deletion strains, locus YGR040W, strain KSS1, stronger effect = lower value",0.946 (inactive)
same,normalized growth,"S. cerevisiae deletion strains, locus YGR052W, strain FMP48, stronger effect = lower value",1.01 (inactive)
same,normalized growth,[7],0.766 (active)
same,normalized growth,"S. cerevisiae deletion strains, locus YGR092W, strain DBF2, stronger effect = lower value",0.937 (inactive)
same,normalized growth,[8],0.0833 (active) and 0.84 (active)
same,normalized growth,"S. cerevisiae deletion strains, locus YHR079C, strain IRE1, stronger effect = lower value",0.93 (inactive)
same,normalized growth,"S. cerevisiae deletion strains, locus YHR082C, strain KSP1, stronger effect = lower value",0.964 (inactive)
same,normalized growth,[9],0.86 (active)
same,normalized growth,"S. cerevisiae deletion strains, locus YHR205W, strain SCH9, stronger effect = lower value",0.872 (inactive)
same,normalized growth,"S. cerevisiae deletion strains, locus YIL147C, strain SLN1, stronger effect = lower value",0.951 (inactive)
same,normalized growth,"S. cerevisiae deletion strains, locus YJL095W, strain BCK1, stronger effect = lower value",0.879 (inactive)
same,normalized growth,"S. cerevisiae deletion strains, locus YJL128C, strain PBS2, stronger effect = lower value",0.954 (inactive)
same,normalized growth,"S. cerevisiae deletion strains, locus YJL157C, strain FAR1, stronger effect = lower value",0.963 (inactive)
same,normalized growth,"S. cerevisiae deletion strains, locus YJL187C, strain SWE1, stronger effect = lower value",0.958 (inactive)
same,normalized growth,"S. cerevisiae deletion strains, locus YJR016C, strain ILV3, stronger effect = lower value",0.954 (inactive)
same,normalized growth,[10],0.812 (active)
same,normalized growth,"S. cerevisiae deletion strains, locus YJR066W, strain TOR1 (second series), stronger effect = lower value",0.989 (inactive)
same,normalized growth,"S. cerevisiae deletion strains, locus YJR066W, strain TOR1, stronger effect = lower value",0.957 (inactive)
same,normalized growth,[11],0.82 (active)
same,normalized growth,"S. cerevisiae deletion strains, locus YKL048C, strain ELM1, stronger effect = lower value",0.944 (inactive)
same,normalized growth,"S. cerevisiae deletion strains, locus YKL067W, strain YNK1, stronger effect = lower value",0.95 (inactive)
same,normalized growth,"S. cerevisiae deletion strains, locus YKL101W, strain HSL1, stronger effect = lower value",0.955 (inactive)
same,normalized growth,"S. cerevisiae deletion strains, locus YKL193C, strain SDS22, stronger effect = lower value",0.948 (inactive)
same,normalized growth,"S. cerevisiae deletion strains, locus YKL203C, strain TOR2, stronger effect = lower value",1 (inactive)
same,normalized growth,[12],0.172 (active)
same,normalized growth,[13],0.909 (active)
same,normalized growth,[14],0.0735 (active)
same,normalized growth,"S. cerevisiae deletion strains, locus YLR113W, strain HOG1, stronger effect = lower value",0.76 (active)
same,normalized growth,"S. cerevisiae deletion strains, locus YLR133W, strain CKI1, stronger effect = lower value",0.959 (inactive)
same,normalized growth,[15],0.111 (active)
same,normalized growth,"S. cerevisiae deletion strains, locus YLR403W, strain SFP1, stronger effect = lower value",0.967 (inactive)
same,normalized growth,"S. cerevisiae deletion strains, locus YML070W, strain DAK1, stronger effect = lower value",0.949 (inactive)
same,normalized growth,[16],0.493 (active)
same,normalized growth,"S. cerevisiae deletion strains, locus YMR001C, strain CDC5, stronger effect = lower value",0.946 (inactive)
same,normalized growth,"S. cerevisiae deletion strains, locus YMR205C, strain PFK2 (second series), stronger effect = lower value",0.965 (inactive)
same,normalized growth,[17],0.909 (active)
same,normalized growth,[18],0.853 (active)
same,normalized growth,"S. cerevisiae deletion strains, locus YMR277W, strain FCP1, stronger effect = lower value",0.957 (inactive)
same,normalized growth,[19],0.109 (active)
same,normalized growth,"S. cerevisiae deletion strains, locus YNL006W, strain LST8, stronger effect = lower value",0.959 (inactive)
same,normalized growth,"S. cerevisiae deletion strains, locus YNL020C, strain ARK1, stronger effect = lower value",0.948 (inactive)
same,normalized growth,[20],0.665 (active)
same,normalized growth,"S. cerevisiae deletion strains, locus YNL161W, strain CBK1, stronger effect = lower value",0.953 (inactive)
same,normalized growth,"S. cerevisiae deletion strains, locus YNL183C, strain NPR1, stronger effect = lower value",0.912 (inactive)
same,normalized growth,"S. cerevisiae deletion strains, locus YNL207W, strain RIO2, stronger effect = lower value",0.953 (inactive)
same,normalized growth,"S. cerevisiae deletion strains, locus YNL222W, strain SSU72, stronger effect = lower value",0.956 (inactive)
same,normalized growth,[21],0.0782 (active)
same,normalized growth,"S. cerevisiae deletion strains, locus YNL307C, strain MCK1 (second series), stronger effect = lower value",0.928 (inactive)
same,normalized growth,[22],0.925 (active)
same,normalized growth,[23],0.0728 (active)
same,normalized growth,[24],0.107 (active)
same,normalized growth,"S. cerevisiae deletion strains, locus YOL078W, strain AVO1, stronger effect = lower value",0.948 (inactive)
same,normalized growth,"S. cerevisiae deletion strains, locus YOL136C, strain PFK27, stronger effect = lower value",0.946 (inactive)
same,normalized growth,"S. cerevisiae deletion strains, locus YOR061W, strain CKA2, stronger effect = lower value",0.965 (inactive)
same,normalized growth,"S. cerevisiae deletion strains, locus YOR119C, strain RIO1, stronger effect = lower value",1.01 (inactive)
same,normalized growth,"S. cerevisiae deletion strains, locus YOR231W, strain MKK1, stronger effect = lower value",0.914 (inactive)
same,normalized growth,"S. cerevisiae deletion strains, locus YOR329C, strain SCD5, stronger effect = lower value",0.952 (inactive)
same,normalized growth,"S. cerevisiae deletion strains, locus YPL031C, strain PHO85, stronger effect = lower value",0.944 (inactive)
same,normalized growth,[25],0.618 (active)
same,normalized growth,"S. cerevisiae deletion strains, locus YPL153C, strain RAD53, stronger effect = lower value",0.954 (inactive)
same,normalized growth,"S. cerevisiae deletion strains, locus YPL204W, strain HRR25, stronger effect = lower value",0.943 (inactive)
same,normalized growth,"S. cerevisiae deletion strains, locus YPL209C, strain IPL1, stronger effect = lower value",0.953 (inactive)
same,normalized growth,[26],0.0682 (active)
same,normalized growth,"S. cerevisiae deletion strains, locus YPL256C, strain CLN2, stronger effect = lower value",0.825 (active)
same,normalized growth,"S. cerevisiae deletion strains, locus YPR025C, strain CCL1, stronger effect = lower value",0.943 (inactive)
same,normalized growth,"S. cerevisiae deletion strains, locus YPR106W, strain ISR1, stronger effect = lower value",0.951 (inactive)
same,normalized growth,"S. cerevisiae deletion strains, locus YPR111W, strain DBF20, stronger effect = lower value",0.931 (inactive)
same,normalized growth,[27],0.148 (active)
same,normalized growth,"S. cerevisiae deletion strains, strain NNK1, stronger effect = lower value",0.948 (inactive)
same,normalized growth,"S. cerevisiae deletion strains, strain TSCII, stronger effect = lower value",0.949 (inactive)
CCOC(=O)C1CCN(C(=S)Nc2ccccc2C(F)(F)F)CC1,normalized growth,[1],1 (inactive)
same,normalized growth,[2],1 (inactive)
same,normalized growth,[3],1.02 (inactive)
same,normalized growth,[4],1.01 (inactive)
same,normalized growth,[5],0.994 (inactive)
same,normalized growth,[6],0.998 (inactive)
same,normalized growth,[7],1.01 (inactive)
same,normalized growth,[8],0.99 (inactive)
same,normalized growth,[9],1.02 (inactive)
same,normalized growth,[10],1 (inactive)
same,normalized growth,[11],0.982 (inactive)
same,normalized growth,"S. cerevisiae deletion strains, locus YKL190W, strain CNB1, stronger effect = lower value",0.994 (inactive)
same,normalized growth,[12],0.866 (inactive)
same,normalized growth,[13],0.996 (inactive)
same,normalized growth,[14],0.983 (inactive)
same,normalized growth,[15],0.868 (inactive)
same,normalized growth,[16],1.08 (inactive)
same,normalized growth,[17],1 (inactive)
same,normalized growth,[18],1.01 (inactive)
same,normalized growth,[19],0.913 (inactive)
same,normalized growth,[20],1.01 (inactive)
same,normalized growth,[21],0.973 (inactive)
same,normalized growth,[22],1.01 (inactive)
same,normalized growth,[23],0.978 (inactive)
same,normalized growth,[24],1.04 (inactive)
same,normalized growth,[25],1.03 (inactive)
same,normalized growth,[26],1.01 (inactive)
same,normalized growth,[27],0.982 (inactive)
same,normalized growth,"S. cerevisiae strains, strain wild type, stronger effect = lower value",1.01 (inactive)
